# According to PubChem BioAssay (NCI):
# Compounds without any hit were thinned out: in the full panel of roughly 79,000, 15% have a hit. A number with no mark means an inactive call. Calls of active or inactive are those of the source. Cut-off read from the data, not from the text of the source: active = growth inhibition above about 70%; inactive = the rest.
# Experiments:
# [1] = NCI Yeast Anticancer Drug Screen. Data for the rad52 strain (AID 147);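 note: 0% = growth of vehicle-treated control cultures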; details: S. cerevisiae rad52 mutant growth inhibition, hits give high values
# Procedure, shortened: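 Screen used a yeast mutant impaired in DNA repair. After compound exposure, growth was measured. Values reflect inhibition compared with vehicle-treated cells.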
# [2] = NCI Yeast Anticancer Drug Screen. Data for the wt1 strain (AID 149);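 note: 0% = growth of vehicle-treated wt1 cultures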; details: S. cerevisiae wt1 strain (SPY 50644) growth inhibition, hits give high values
# Procedure, shortened: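 Each compound is tested on wt1 yeast and the loss of growth versus vehicle gives the inhibition value.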
# [3] = NCI Yeast Anticancer Drug Screen. Data for the rad50EPP+ strain (AID 151);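 note: 0% = growth of vehicle-treated control cultures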; details: S. cerevisiae rad50 mutant strain, hits give high values
# Procedure, shortened: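 Exposing the rad50EPP+ strain to each compound, growth was compared with vehicle-only cultures to give inhibition.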
# [4] = NCI Yeast Anticancer Drug Screen. Data for the mgt1 strain (AID 153); details: S. cerevisiae mgt1 mutant growth inhibition, hits give high values
# Procedure, shortened: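 Genetically defined yeast (mgt1) treated with compound; inhibition of growth expressed against vehicle-treated controls.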
# [5] = NCI Yeast Anticancer Drug Screen. Data for the rad50 strain (AID 155);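 note: 0% = growth of vehicle-only cultures of the same strain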; details: S. cerevisiae rad50 strain growth inhibition, hits give high values
# Procedure, shortened: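 Vehicle-treated cultures provide the reference for the growth inhibition reported for compound-exposed, repair-deficient yeast.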
# [6] = NCI Yeast Anticancer Drug Screen. Data for the mec2-1 strain (AID 157); details: S. cerevisiae mec2-1 strain, hits give high values
# Procedure, shortened: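 Readout is yeast growth inhibition, normalised to vehicle-treated controls, in the mec2-1 strain exposed to compound.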
# [7] = NCI Yeast Anticancer Drug Screen. Data for the rad14 strain (AID 159);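 note: 0% = growth of vehicle-treated control cultures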; details: S. cerevisiae rad14 strain growth inhibition, hits give high values
# Procedure, shortened: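 Inhibition of growth is reported for a repair-deficient yeast mutant following compound treatment, calculated relative to cultures that received vehicle.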
# [8] = NCI Yeast Anticancer Drug Screen. Data for the sgs1 mgt1 strain (AID 161);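 note: 0% = growth of cultures given vehicle only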; details: S. cerevisiae sgs1 mgt1 strain, hits give high values
# Procedure, shortened: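 Yeast cells carrying a defined DNA-repair defect were exposed to test compounds. Growth inhibition was measured relative to vehicle-treated controls.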
# [9] = NCI Yeast Anticancer Drug Screen. Data for the CLN2oe strain (AID 163);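 note: 0% = growth of vehicle-only control cultures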; details: S. cerevisiae CLN2oe strain, hits give high values
# Procedure, shortened: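 Values reflect how much compound exposure reduced yeast growth, referenced to vehicle-exposed cells. Assay organism is a strain with a defined genetic change affecting cell-cycle control.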
# [10] = NCI Yeast Anticancer Drug Screen. Data for the cln2 rad14 strain (AID 165);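 note: 0% = growth equal to vehicle treated cultures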; details: S. cerevisiae cln2 rad14 strain, hits give high values
# Procedure, shortened: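 Relative to vehicle controls, growth inhibition of compound-treated cln2 rad14 yeast was recorded.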
# [11] = NCI Yeast Anticancer Drug Screen. Data for the bub3 strain (AID 167); details: S. cerevisiae bub3 mutant strain, hits give high values
# Procedure, shortened: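 Mutant yeast screening strain plus compound; vehicle-treated cultures serve as the 0% inhibition reference.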
# [12] = NCI Yeast Anticancer Drug Screen. Data for the wt2 strain (AID 169); details: S. cerevisiae wt2 strain growth inhibition, hits give high values
# Procedure, shortened: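 Values express reduction in yeast growth under compound treatment, referenced to vehicle-treated cells.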
# [13] = NCI Yeast Anticancer Drug Screen. Data for the mlh1 strain (AID 171);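 note: 0% = growth of vehicle-treated control cultures of the same strain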; details: S. cerevisiae mlh1 strain growth inhibition, hits give high values
# Procedure, shortened: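 Steps: expose the defined-mutant yeast strain to compound; expose a parallel culture to vehicle; measure growth; express compound effect as inhibition relative to the vehicle culture.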
# [14] = NCI Yeast Anticancer Drug Screen. Data for the sgs1 strain (AID 173);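 note: 0% = growth of vehicle-only control cultures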; details: S. cerevisiae sgs1 mutant, hits give high values
# Procedure, shortened: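 Treat defined-mutant yeast with compound; measure growth; calculate inhibition relative to vehicle-treated cells.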
# [15] = NCI Yeast Anticancer Drug Screen. Data for the mlh1 rad18 strain (AID 175); details: S. cerevisiae mlh1 rad18 strain growth inhibition, hits give high values
# Procedure, shortened: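 Test agents were incubated with a yeast strain of defined genotype (DNA damage repair defect). Inhibition of growth was derived by comparison with vehicle-exposed cultures.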
# [16] = at 5.0 µM (retest, dose inferred, filed as 0.5)
# [17] = at 50.0 µM (retest, dose inferred, filed as 5.0)
smiles,measurement,setting,value
CCOP(=O)(CC(C)P(=O)(OCC)OCC)OCC.C[CH2][Sn]([Cl])([Cl])[CH2]C (stereo not drawn),growth inhibition,[1]; at 1.2 µM,-4%
same,growth inhibition,[1]; at 3.7 µM,-1%
same,growth inhibition,[1]; at 11.0 µM,19%
same,growth inhibition,[1]; at 33.0 µM,79% (active)
same,growth inhibition,[1]; at 100.0 µM,94% (active)
same,growth inhibition,[2]; at 1.2 µM,0%
same,growth inhibition,[2]; at 3.7 µM,3%
same,growth inhibition,[2]; at 11.0 µM,12%
same,growth inhibition,[2]; at 33.0 µM,76% (active)
same,growth inhibition,[2]; at 100.0 µM,93% (active)
same,growth inhibition,[3]; at 1.2 µM,-1%
same,growth inhibition,[3]; at 3.7 µM,1%
same,growth inhibition,[3]; at 11.0 µM,5%
same,growth inhibition,[3]; at 33.0 µM,4%
same,growth inhibition,[3]; at 100.0 µM,4%
same,growth inhibition,[4]; at 1.2 µM,-3%
same,growth inhibition,[4]; at 3.7 µM,-1%
same,growth inhibition,[4]; at 11.0 µM,4%
same,growth inhibition,[4]; at 33.0 µM,67%
same,growth inhibition,[4]; at 100.0 µM,95% (active)
same,growth inhibition,[5]; at 1.2 µM,-7%
same,growth inhibition,[5]; at 3.7 µM,-15%
same,growth inhibition,[5]; [16],16%
same,growth inhibition,[5]; at 11.0 µM,-2%
same,growth inhibition,[5]; at 33.0 µM,71% (active)
same,growth inhibition,[5]; [17],14%
same,growth inhibition,[5]; at 50.0 µM,82.7% (active)
same,growth inhibition,[5]; at 100.0 µM,92% (active)
same,growth inhibition,[6]; at 1.2 µM,1%
same,growth inhibition,[6]; at 3.7 µM,4%
same,growth inhibition,[6]; [16],1%
same,growth inhibition,[6]; at 11.0 µM,14%
same,growth inhibition,[6]; at 33.0 µM,69%
same,growth inhibition,[6]; [17],18%
same,growth inhibition,[6]; at 50.0 µM,85.4% (active)
same,growth inhibition,[6]; at 100.0 µM,93% (active)
same,growth inhibition,[7]; at 1.2 µM,-3%
same,growth inhibition,[7]; at 3.7 µM,1%
same,growth inhibition,[7]; at 11.0 µM,4%
same,growth inhibition,[7]; at 33.0 µM,19%
same,growth inhibition,[7]; at 100.0 µM,76% (active)
same,growth inhibition,[8]; [16],11%
same,growth inhibition,[8]; [17],4%
same,growth inhibition,[8]; at 50.0 µM,68.2%
same,growth inhibition,[9]; at 1.2 µM,-6%
same,growth inhibition,[9]; at 3.7 µM,-5%
same,growth inhibition,[9]; at 11.0 µM,7%
same,growth inhibition,[9]; at 33.0 µM,72% (active)
same,growth inhibition,[9]; at 100.0 µM,93% (active)
same,growth inhibition,[10]; [16],6%
same,growth inhibition,[10]; [17],52%
same,growth inhibition,[10]; at 50.0 µM,50.1%
same,growth inhibition,[11]; at 1.2 µM,-2%
same,growth inhibition,[11]; at 3.7 µM,1%
same,growth inhibition,[11]; [16],-9%
same,growth inhibition,[11]; at 11.0 µM,5%
same,growth inhibition,[11]; at 33.0 µM,55%
same,growth inhibition,[11]; [17],53%
same,growth inhibition,[11]; at 50.0 µM,84.1% (active)
same,growth inhibition,[11]; at 100.0 µM,91% (active)
same,growth inhibition,[12]; at 1.2 µM,-1%
same,growth inhibition,[12]; at 3.7 µM,-2%
same,growth inhibition,[12]; at 11.0 µM,2%
same,growth inhibition,[12]; at 33.0 µM,76% (active)
same,growth inhibition,[12]; at 100.0 µM,94% (active)
same,growth inhibition,[13]; at 1.2 µM,0%
same,growth inhibition,[13]; at 3.7 µM,2%
same,growth inhibition,[13]; at 11.0 µM,8%
same,growth inhibition,[13]; at 33.0 µM,69%
same,growth inhibition,[13]; at 100.0 µM,95% (active)
same,growth inhibition,[14]; at 1.2 µM,-8%
same,growth inhibition,[14]; at 3.7 µM,4%
same,growth inhibition,[14]; at 11.0 µM,14%
same,growth inhibition,[14]; at 33.0 µM,85% (active)
same,growth inhibition,[14]; at 100.0 µM,95% (active)
same,growth inhibition,[15]; [16],-2%
same,growth inhibition,[15]; [17],28%
same,growth inhibition,[15]; at 50.0 µM,62.7%
